From PubChem BioAssay (EPA / NIEHS) come the findings set out here.

The target in test [1] is Bile acid receptor (Homo sapiens) (UniProt Q96RI1). The experiment in a line: ATG_FXR_TRANS: Attagene TRANS-FACTORIAL HepG2 Assay for Farnesoid X Receptor (FXR) (AID 2282979; active = hit-call score of the fitted dose curve at least 0.9, where 1 is the maximum;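 note: hits raise reporter mRNA above DMSO so AC50 marks FXR activation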). As to conditions: HepG2 Attagene TRANS FXR-GAL4 reporter transcription. An outline of the steps:
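HepG2 cells transiently transfected with reporter constructs in which a chimeric FXR-GAL4 protein drives a GAL4-UAS reporter; 24 h compound exposure. Reporter mRNA measured by RT-PCR, FAM labelling, HpaI digestion and capillary electrophoresis; gain-of-signal versus DMSO.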

Test [2] has as its target Oxysterols receptor LXR-beta (Homo sapiens) (UniProt P55055). As to the kind of experiment: ATG_LXRb_TRANS: Attagene TRANS-FACTORIAL HepG2 Assay for human Liver X Receptor beta (LXRb) (AID 2282981; active = hit-call score of the fitted dose curve at least 0.9, where 1 is the maximum). As to conditions: HepG2 Attagene TRANS GAL4-LXRb reporter, mRNA. An outline of the steps:
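Liver-derived HepG2 cells transfected with Gal4-responsive reporters were dosed for 24 h. Activation was scored as rise in reporter mRNA, by RT-PCR and capillary electrophoresis, above DMSO baseline.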

Test [3] deals with Hepatocyte nuclear factor 4-alpha (Homo sapiens) (UniProt P41235). As to the kind of experiment: ATG_HNF4a_TRANS: Attagene TRANS-FACTORIAL HepG2 Assay for human Hepatocyte Nuclear Factor 4 alpha (HNF4a) (AID 2282982; active = hit-call score of the fitted dose curve at least 0.9, where 1 is the maximum). To be noted: HepG2 HNF4a transactivation reporter, mRNA readout. An outline of the steps: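 Using HepG2 liver cells transfected with GAL4-UAS reporter units, chemical-induced mRNA increases were assessed after 24 hours. Fluorescent RT-PCR fragments were separated by capillary electrophoresis and compared with DMSO negative controls.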
Sequence of Hepatocyte nuclear factor 4-alpha (Homo sapiens) (P41235 whole entry, looked up, the tested form may be a part): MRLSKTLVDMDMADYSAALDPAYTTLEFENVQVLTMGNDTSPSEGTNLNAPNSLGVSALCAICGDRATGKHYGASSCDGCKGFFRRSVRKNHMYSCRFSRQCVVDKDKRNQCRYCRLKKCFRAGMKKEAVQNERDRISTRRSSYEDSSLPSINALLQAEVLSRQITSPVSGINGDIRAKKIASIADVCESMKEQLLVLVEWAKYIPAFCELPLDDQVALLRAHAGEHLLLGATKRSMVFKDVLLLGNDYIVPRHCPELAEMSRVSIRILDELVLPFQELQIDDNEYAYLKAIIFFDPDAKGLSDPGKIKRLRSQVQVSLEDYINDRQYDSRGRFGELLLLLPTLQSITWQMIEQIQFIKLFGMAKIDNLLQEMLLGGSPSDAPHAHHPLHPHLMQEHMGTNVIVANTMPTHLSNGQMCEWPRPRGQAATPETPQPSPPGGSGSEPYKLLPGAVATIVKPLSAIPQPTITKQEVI

The nature of test [4]: ATG_M_32_TRANS: Attagene TRANS-FACTORIAL HepG2 Assay for M32 Transcription Factor (Internal Marker) (AID 2282984; active = hit-call score of the fitted dose curve at least 0.9, where 1 is the maximum;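 note: transcript level of a background control reporter unit measured by RT-PCR and capillary electrophoresis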). As to conditions: HepG2 Attagene TRANS M32 internal marker reporter. An outline of the steps: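 Fluorescence-detected mRNA induction, HepG2 liver cells, 24 h after dosing. Multiple GAL4-UAS reporter units introduced by transient transfection; background-control endpoint analysed for gain of signal against DMSO.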

Test [5] deals with Nuclear respiratory factor 1 (Homo sapiens) (UniProt Q16656). The experiment in a line: ATG_NRF1_CIS: Attagene CIS-FACTORIAL HepG2 Assay for human Nuclear Respiratory Factor 1 (NRF1) Orphan Gene (AID 2282987). To be noted: HepG2 NRF1 cis-element reporter, Attagene multiplex; actives raise or lower the signal. An outline of the steps:
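Transcriptional reporter readout, one component of a 52-endpoint multiplexed HepG2 panel. Exposure 24 h; mRNA detected via RT-PCR and fluorescent capillary electrophoresis; fitting in both directions against DMSO.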

For test [6], the target named is Myc proto-oncogene protein (Homo sapiens) (UniProt P01106). The experiment in a line: ATG_Myc_CIS: Attagene CIS-FACTORIAL HepG2 Assay for human Myelocytomatosis (Myc) Proto-Oncogene Transcription Factor (AID 2282990). As to conditions: HepG2, Attagene cis-reporter transcription factor activity; actives raise or lower the signal. An outline of the steps:
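DMSO-normalised, bidirectionally fitted reporter mRNA signal. HepG2 cells transfected with cis reporter constructs, treated 24 h; transcripts detected by RT-PCR, 6-FAM primer extension and CE.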

Test [7] is described as follows: ATG_NF_kB_CIS: Attagene CIS-FACTORIAL HepG2 Assay for human Nuclear Factor Kappa B (NF-kB) (AID 2282991). To be noted: HepG2 Attagene cis-factorial NF-kB reporter mRNA; actives raise or lower the signal. An outline of the steps:
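HepG2, transient multi-reporter transfection, cis promoter elements (endogenous TFs). 24 h exposure. Total RNA → RT → PCR → 6-FAM label → HpaI → CE. Gain/loss vs DMSO.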

Test [8] in a line: ATG_NRF2_ARE_CIS: Attagene CIS-FACTORIAL HepG2 Assay for human Nuclear Factor Erythroid 2 Related Factor 2 (NFR2) response to Antioxidant Response Elements (ARE) (AID 2282992).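 For AC50: reporter mRNA level measured by RT-PCR and capillary electrophoresis fluorescence.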 To be noted: HepG2 Attagene ARE/NRF2 reporter, transcription factor activity; actives raise or lower the signal. An outline of the steps: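 Fluorescence intensity of reporter-specific cDNA fragments, separated by capillary electrophoresis, reflects mRNA induction in transfected HepG2 cells at 24 h. Activity is fitted bidirectionally, DMSO serving as baseline.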

A short description of test [9]: ATG_Oct_MLP_CIS: Attagene CIS-FACTORIAL HepG2 Assay for human Octamer-Binding Transcription Factor (Oct) (AID 2282993). To be noted: HepG2 Attagene cis-factorial Oct reporter, mRNA; actives raise or lower the signal. An outline of the steps: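 Using HepG2 cells bearing transfected cis-reporter constructs, mRNA induction was read after 24 h by fluorescent RT-PCR and capillary electrophoresis, with DMSO defining baseline for gain- or loss-of-signal fits.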

For test [10], the target named is Cellular tumor antigen p53 (Homo sapiens) (UniProt P04637). The experiment in a line: ATG_p53_CIS: Attagene CIS-FACTORIAL HepG2 Assay for human p53 Transcription Factor (AID 2282994). As to conditions: HepG2 p53 cis-element reporter, Attagene mRNA; actives raise or lower the signal. An outline of the steps: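 Transiently transfected HepG2 (multiple cis reporter transcription units); exposure 24 h; reporter RNA via RT-PCR, 6-FAM extension, 2 h HpaI digest at 37 C, CE detection; DMSO baseline.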
Sequence of Cellular tumor antigen p53 (Homo sapiens) (P04637 whole entry, looked up): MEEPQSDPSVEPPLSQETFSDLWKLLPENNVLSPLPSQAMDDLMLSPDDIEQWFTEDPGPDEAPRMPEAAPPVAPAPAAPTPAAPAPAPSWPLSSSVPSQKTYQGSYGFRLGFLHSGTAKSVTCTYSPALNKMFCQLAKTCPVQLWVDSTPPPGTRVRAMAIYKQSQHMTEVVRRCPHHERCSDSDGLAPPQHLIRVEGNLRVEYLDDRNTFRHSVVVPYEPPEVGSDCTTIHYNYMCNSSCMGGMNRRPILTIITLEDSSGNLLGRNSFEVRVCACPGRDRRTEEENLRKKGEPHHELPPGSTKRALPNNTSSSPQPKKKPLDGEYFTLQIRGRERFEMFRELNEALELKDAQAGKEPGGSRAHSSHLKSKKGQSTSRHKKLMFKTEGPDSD

A short description of test [11]: BSK_3C_TissueFactor: BioMAP Diversity Plus: 3C Assay for Tissue Factor Biomarker Activity (AID 2282997). To be noted: BioMAP 3C HUVEC, tissue factor biomarker readout; actives raise or lower the signal. An outline of the steps:
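Readout: Tissue Factor ELISA. Cells: human primary umbilical vein endothelium. Time: 24 h after dosing. Analysis: bidirectional fit, DMSO baseline.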

Test [12] can be described thus: BSK_3C_VCAM1: BioMAP Diversity Plus: 3C Assay for Vascular cell adhesion molecule 1 (VCAM1) Biomarker Activity (AID 2282999). To be noted: BioMAP 3C HUVEC, VCAM1 ELISA, cytokine-stimulated; actives raise or lower the signal. An outline of the steps: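 Vascular primary endothelium (human umbilical vein) was exposed to chemicals and assayed 24 h later. VCAM-1 levels came from ELISA, with DMSO serving as baseline for bidirectional fitting.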
(In general: ELISA stands for enzyme-linked immunosorbent assay.)

Test [13] can be described thus: BSK_4H_Eotaxin3: BioMAP Diversity Plus: 4H Assay for Eotaxin 3 Biomarker Activity (AID 2283000).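 For outcome: CCL26 protein level quantified by ELISA in parallel with SRB cytotoxicity check.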 To be noted: primary human endothelial cells (HUVEC); actives raise or lower the signal. An outline of the steps:
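HUVEC, 24 h post-dose, ELISA for Eotaxin-3/CCL26. Gain or loss of signal fitted bidirectionally vs DMSO baseline.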

A short description of test [14]: ATG_M_06_TRANS: Attagene TRANS-FACTORIAL HepG2 Assay for M06 Transcription Factor (Internal Marker) (AID 2282983; active = hit-call score of the fitted dose curve at least 0.9, where 1 is the maximum;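 note: reporter transcript level by RT-PCR then capillary electrophoresis fluorescence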). To be noted: HepG2 Attagene TRANS M06 internal marker reporter. An outline of the steps: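 In this multiplexed HepG2 system, compounds are incubated 24 h with cells carrying GAL4-UAS reporter units. Reporter RNA is amplified and resolved by capillary electrophoresis, and induction is scored against DMSO.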

Test [15] deals with Transcriptional activator Myb (Homo sapiens) (UniProt P10242). The experiment in a line: ATG_Myb_CIS: Attagene CIS-FACTORIAL HepG2 Assay for human Myeloblastosis (Myb) Proto-Oncogene Transcription Factor (AID 2282986). As to conditions: HepG2 Attagene CIS-FACTORIAL Myb reporter transcription; actives raise or lower the signal. An outline of the steps: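 Fluorescence signals from capillary electrophoresis of RT-PCR-amplified reporter cDNA give the read-out. Cells: HepG2 transfected with multiple cis-regulated reporter units. Exposure lasts 24 hours; DMSO defines baseline for gain or loss of signal.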
Sequence of Transcriptional activator Myb (Homo sapiens) (P10242 whole entry, looked up): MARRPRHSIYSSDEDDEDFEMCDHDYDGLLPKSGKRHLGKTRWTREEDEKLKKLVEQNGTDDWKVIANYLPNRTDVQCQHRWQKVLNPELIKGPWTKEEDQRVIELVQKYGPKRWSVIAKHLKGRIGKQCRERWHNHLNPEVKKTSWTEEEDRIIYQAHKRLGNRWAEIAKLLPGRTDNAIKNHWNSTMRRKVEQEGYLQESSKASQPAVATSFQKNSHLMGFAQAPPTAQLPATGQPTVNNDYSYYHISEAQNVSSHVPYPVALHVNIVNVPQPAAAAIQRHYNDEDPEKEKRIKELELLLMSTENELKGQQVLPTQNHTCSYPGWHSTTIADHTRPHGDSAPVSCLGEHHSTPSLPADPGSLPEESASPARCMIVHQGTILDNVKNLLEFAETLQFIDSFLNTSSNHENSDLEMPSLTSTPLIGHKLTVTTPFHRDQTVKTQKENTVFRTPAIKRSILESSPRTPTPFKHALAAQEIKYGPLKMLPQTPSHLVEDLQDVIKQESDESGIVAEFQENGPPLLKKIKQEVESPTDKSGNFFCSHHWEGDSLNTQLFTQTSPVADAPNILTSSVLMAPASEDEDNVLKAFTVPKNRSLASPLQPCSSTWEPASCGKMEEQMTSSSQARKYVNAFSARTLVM

The nature of test [16]: ATG_NFI_CIS: Attagene CIS-FACTORIAL HepG2 Assay for human Nuclear Factor I (NFI) (AID 2282989). To be noted: HepG2 cis-regulatory reporter, NFI response element transcription; actives raise or lower the signal. An outline of the steps:
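Transfected HepG2 liver cells, exposed 24 h, supplied total RNA for oligo(dT) reverse transcription and reporter-specific PCR. Labelled, HpaI-cut fragments were sized by capillary electrophoresis; DMSO set the baseline for bidirectional fitting.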

A short description of test [17]: BSK_3C_uPAR: BioMAP Diversity Plus: 3C Assay for Urokinase-type plasminogen activator receptor (uPAR) Biomarker Activity (AID 2282998). To be noted: BioMAP 3C HUVEC, uPAR biomarker ELISA; actives raise or lower the signal. An outline of the steps:
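In this endothelial cell-based assay, human umbilical vein primary cells were treated with chemicals and harvested at 24 h. uPAR was quantified using ELISA, with gains or losses fitted relative to DMSO controls.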

In test [18] the target is human Peroxisome Proliferator-activated Receptor alpha (PPARa), PPARA (gene 5465) (UniProt Q07869). As to the kind of experiment: ATG_PPARa_TRANS: Attagene TRANS-FACTORIAL HepG2 Assay for human Peroxisome Proliferator-activated Receptor alpha (PPARa) (AID 2283001; active = hit-call score of the fitted dose curve at least 0.9, where 1 is the maximum). An outline of the steps: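 Exposure: 24 h, transiently transfected HepG2 cells. Endpoint: GAL4-UAS reporter mRNA, RT-PCR with capillary electrophoresis fluorescence. Baseline: DMSO; increases fitted.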
Sequence of human Peroxisome Proliferator-activated Receptor alpha (PPARa), PPARA (gene 5465) (Q07869 whole entry, looked up, the tested form may be a part): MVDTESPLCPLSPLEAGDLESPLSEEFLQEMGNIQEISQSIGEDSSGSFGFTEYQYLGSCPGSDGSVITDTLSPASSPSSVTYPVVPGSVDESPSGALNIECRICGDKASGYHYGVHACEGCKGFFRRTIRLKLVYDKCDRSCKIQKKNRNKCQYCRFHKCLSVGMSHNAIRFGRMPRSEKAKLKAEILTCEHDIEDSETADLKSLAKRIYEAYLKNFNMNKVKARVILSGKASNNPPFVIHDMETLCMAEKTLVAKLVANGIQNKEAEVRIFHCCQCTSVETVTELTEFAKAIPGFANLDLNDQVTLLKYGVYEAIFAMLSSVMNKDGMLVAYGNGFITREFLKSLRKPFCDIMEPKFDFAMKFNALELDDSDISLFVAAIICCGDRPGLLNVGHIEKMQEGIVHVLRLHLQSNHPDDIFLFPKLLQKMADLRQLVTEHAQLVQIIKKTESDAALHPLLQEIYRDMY

Inconclusive results are not listed. Activity calls are given as the source filed them. Rule for the calls, unless noted: active = hit-call score of the fitted dose curve at least 0.9, where 1 is the maximum; inactive = score below 0.9.

Sequence of Oxysterols receptor LXR-beta (Homo sapiens) (P55055 whole entry, looked up, the tested form may be a part): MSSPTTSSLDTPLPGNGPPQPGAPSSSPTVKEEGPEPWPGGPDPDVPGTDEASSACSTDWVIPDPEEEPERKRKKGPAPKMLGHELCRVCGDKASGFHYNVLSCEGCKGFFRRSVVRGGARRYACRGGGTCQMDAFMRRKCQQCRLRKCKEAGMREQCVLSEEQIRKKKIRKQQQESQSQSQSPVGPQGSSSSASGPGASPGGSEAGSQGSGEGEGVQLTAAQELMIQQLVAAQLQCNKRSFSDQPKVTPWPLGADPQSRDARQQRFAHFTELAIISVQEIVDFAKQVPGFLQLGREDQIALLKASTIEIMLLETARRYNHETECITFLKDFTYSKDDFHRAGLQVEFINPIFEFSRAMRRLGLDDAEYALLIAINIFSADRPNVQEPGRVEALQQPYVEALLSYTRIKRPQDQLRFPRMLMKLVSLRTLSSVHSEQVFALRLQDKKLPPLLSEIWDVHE
Sequence of Myc proto-oncogene protein (Homo sapiens) (P01106 whole entry, looked up): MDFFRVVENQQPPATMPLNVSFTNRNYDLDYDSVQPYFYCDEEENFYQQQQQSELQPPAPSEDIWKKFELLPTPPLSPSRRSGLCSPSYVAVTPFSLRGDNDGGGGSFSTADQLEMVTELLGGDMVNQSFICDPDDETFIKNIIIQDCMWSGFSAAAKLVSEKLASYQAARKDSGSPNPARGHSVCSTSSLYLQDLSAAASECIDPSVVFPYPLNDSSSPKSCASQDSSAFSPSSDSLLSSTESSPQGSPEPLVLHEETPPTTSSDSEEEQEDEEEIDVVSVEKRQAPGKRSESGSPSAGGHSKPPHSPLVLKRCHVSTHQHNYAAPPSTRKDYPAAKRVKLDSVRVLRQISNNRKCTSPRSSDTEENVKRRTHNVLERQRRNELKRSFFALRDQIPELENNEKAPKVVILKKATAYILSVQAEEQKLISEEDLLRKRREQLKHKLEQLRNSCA
Sequence of Bile acid receptor (Homo sapiens) (Q96RI1 whole entry, looked up, the tested form may be a part): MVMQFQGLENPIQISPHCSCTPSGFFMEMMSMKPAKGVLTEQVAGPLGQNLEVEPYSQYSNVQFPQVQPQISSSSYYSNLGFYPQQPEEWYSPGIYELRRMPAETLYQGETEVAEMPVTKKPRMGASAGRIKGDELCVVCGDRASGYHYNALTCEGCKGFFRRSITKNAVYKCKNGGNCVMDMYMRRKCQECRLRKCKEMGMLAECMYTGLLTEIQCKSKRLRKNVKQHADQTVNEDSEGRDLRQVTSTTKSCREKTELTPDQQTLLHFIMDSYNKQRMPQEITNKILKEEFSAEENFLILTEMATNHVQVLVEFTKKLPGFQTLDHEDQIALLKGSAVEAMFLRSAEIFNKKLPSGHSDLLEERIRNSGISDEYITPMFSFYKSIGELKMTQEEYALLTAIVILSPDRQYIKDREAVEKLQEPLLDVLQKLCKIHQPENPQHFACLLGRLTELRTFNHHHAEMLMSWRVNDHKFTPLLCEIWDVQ
Sequence of Nuclear respiratory factor 1 (Homo sapiens) (Q16656 whole entry, looked up): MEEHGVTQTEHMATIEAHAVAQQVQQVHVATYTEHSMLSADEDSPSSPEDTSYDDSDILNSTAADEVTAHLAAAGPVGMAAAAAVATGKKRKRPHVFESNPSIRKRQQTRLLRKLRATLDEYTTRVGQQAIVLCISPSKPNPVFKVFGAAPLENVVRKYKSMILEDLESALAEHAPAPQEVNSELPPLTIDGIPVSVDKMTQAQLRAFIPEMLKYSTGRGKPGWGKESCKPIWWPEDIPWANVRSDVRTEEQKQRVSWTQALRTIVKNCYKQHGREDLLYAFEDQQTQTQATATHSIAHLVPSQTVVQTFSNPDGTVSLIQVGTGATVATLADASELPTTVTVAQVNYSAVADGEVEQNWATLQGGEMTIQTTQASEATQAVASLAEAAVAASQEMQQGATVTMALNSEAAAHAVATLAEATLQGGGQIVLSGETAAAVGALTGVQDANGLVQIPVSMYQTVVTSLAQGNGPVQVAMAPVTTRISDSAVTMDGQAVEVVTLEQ

Broadly, the AC50 is the concentration giving half of the maximal activity seen. Take `CCCOc1sc(C(=O)N2CCC(c3cc(CN)ccc3F)CC2)c(C)c1Br`: the molecule was called inactive in [1], in [3], in test [4], in test [5], in test [6] and in test [7]. Further, the call in [9] and in test [10] was inactive. For the same molecule, the AC50 in [2] is 1.46 µM (active); in test [8], 1.49 µM (active); in test [11], 9.59 µM (active); in [12], 7.38 µM (active); in [13], 9.89 µM (active).

Consider `NCC(F)(F)C(F)(F)C(F)(F)C(F)(F)C(F)(F)C(F)(F)C(F)(F)F`, for which the outcome in test [1], in test [3], in test [14], in test [15], in [5] and in test [16] was inactive. Also, the result in test [6], in [7], in [8], in test [9], in test [10] and in test [11] was inactive. In addition, the outcome in [17], in test [12], in [13] and in test [18] was inactive.

Turning to `OC1CCC(C2CCCCC2)CC1` (centres undefined), the call in test [1], in test [2], in [14], in [4], in [15] and in [5] was inactive. The molecule was called inactive in test [6], in test [9], in test [10], in test [11], in test [17] and in test [12]. The outcome in test [13] and in [18] was inactive. Besides, the concentration at half-maximal activity (AC50) in [8] was 140 µM (active) [middle of 4 runs].

Turning to `Cc1cc(C)c(O)c(C)c1`, the molecule was classed as inactive in test [1], in [3], in test [14], in test [4], in test [5] and in test [16]. Besides, the call in test [6], in [10], in [11], in test [17], in test [12] and in test [13] was inactive. The result in test [18] was inactive. For the same molecule, the AC50 is 27.7 µM (active) in test [8] and 100 µM (active) in [9].
